Results published in the supplement of paper PMC7156485.
± gives the standard deviation of the averaged measurements.

Columns and labels:
Conditions in all cases: concentration: 10 µM; 24 h
[1] = system: HCC1569; experiment: cell number relative to DMSO (% of DMSO); higher = more cells (less growth inhibition / toxicity)
Summary of the method: (§1)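 Compounds were applied at 10 µM for 24 h at 37 °C, in triplicate, to HCC1569 and TDF cells. The cells were then fixed and stained for H1.0, and nuclei were counterstained with DAPI. Nuclear H1.0 intensity or cell number is reported relative to the plate control as a percent, taking the median of replicates. Smoothing for positional effects was applied to HCC1569 values only.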

[2] = system: TDF; experiment: as above
Summary of the method: as §1

[3] = system: TDF; experiment: H1.0 immunofluorescence intensity relative to DMSO (% of DMSO); higher = stronger H1.0 induction, active = 120 or more
Summary of the method: as §1

[4] = system: HCC1569; experiment: H1.0 immunofluorescence intensity relative to DMSO (% of DMSO); higher = stronger H1.0 induction, active = 140 or more
Summary of the method: as §1
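Wherever H1.0 immunofluorescence intensity relative to DMSO is given: TDF is a line of transformed human dermal fibroblasts of mesenchymal origin.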
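Wherever cell number relative to DMSO is given: TDF denotes transformed human dermal fibroblasts of mesenchymal origin.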

In the case of `COc1cc2ncnc(Nc3ccc(Cl)cc3F)c2cc1OC.Cl`, the cell number [1] is reported as 83.3, the cell number [2] is reported as 102 and the H1.0 immunofluorescence intensity [3] is reported as 95.7 (inactive). The H1.0 immunofluorescence intensity [4] was 141 (active).

With `CC(C(=O)O)c1cccc(Oc2ccccc2)c1` (stereo unspecified) [Fenoprofen] the cell number [1] was 102, the cell number [2] was 101 and the H1.0 immunofluorescence intensity [3] was 94.2 (inactive). For the same compound, the H1.0 immunofluorescence intensity [4] was 120 (inactive).

`O=C1c2ccccc2-n2c1nc1ccccc1c2=O` [Tryptanthrin] was tested, and the cell number [1] was 96.9, the cell number [2] was 53.6 and the H1.0 immunofluorescence intensity [3] was 101 (inactive). The H1.0 immunofluorescence intensity [4] was 93.6 (inactive).

With `O=c1[nH]c(=O)n(C2CCCO2)cc1F` (stereo unspecified) [Ftorafur] the cell number [1] was 104, the cell number [2] was 102 and the H1.0 immunofluorescence intensity [3] was 99.6 (inactive). For the same compound, the H1.0 immunofluorescence intensity [4] was 103 (inactive).

In the case of `NC1CCN(c2c(F)cc3c(=O)c(C(=O)O)cn(C4CC4)c3c2Cl)C1` (stereo unspecified) [Clinafloxacin], the cell number [1] is reported as 103, the cell number [2] is reported as 101 and the H1.0 immunofluorescence intensity [3] is reported as 94.3 (inactive). The H1.0 immunofluorescence intensity [4] was 107 (inactive).

With `Br.C=CCN1CCc2c(cc(O)c(O)c2Cl)C(c2ccccc2)C1` (racemic) the cell number [1] was 94.1, the cell number [2] was 79.4 and the H1.0 immunofluorescence intensity [3] was 96.2 (inactive). The H1.0 immunofluorescence intensity [4] was 107 (inactive).

For `Cc1[nH]c2ccccc2c1CCNC(=O)c1ccccc1F` [2-fluoro-N-[2-(2-methyl-1H-indol-3-yl)ethyl]benzamide], the cell number [1] was 100, the cell number [2] was 106 and the H1.0 immunofluorescence intensity [3] was 110 (inactive). For the same compound, the H1.0 immunofluorescence intensity [4] was 93.6 (inactive).

For `CCCCCC=CCC=CCC=CCC1OC1CCCC(=O)O` (stereo unspecified) [5,6-Epoxyeicosatrienoic acid], the cell number [1] was 101, the cell number [2] was 108 and the H1.0 immunofluorescence intensity [3] was 89.4 (inactive). The H1.0 immunofluorescence intensity [4] was 103 (inactive).

In the case of `CCOC([O-])=Nc1c[n+](N2CCOCC2)no1` [Molsidomine], the cell number [1] is reported as 106 ± 1.7, the cell number [2] is reported as 96.4 ± 7.5 and the H1.0 immunofluorescence intensity [3] is reported as 101 (inactive). For the same compound, the H1.0 immunofluorescence intensity [4] was 94 (inactive).
